The text below walks through data of PubChem BioAssay AID463215 (Sanford-Burnham Center for Chemical Genomics, 2010).

Among all 4,600 compounds or so, about 2,900 (63%) were called active. So high a share suggests a set chosen from earlier hits. A selection follows. A number with no mark means an inactive call.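 How the source made its calls: active means inhibition of yeast growth at or above a set limit in either of two replicates at 10 µM; inactive means the rest.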

The experiment in a line: growth inhibitors of wild-type TIM10 yeast, confirmation, counter-screen for tim10-1 synthetic lethality project, single concentration, luminescence, S. cerevisiae (AID 463215).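 Further: isogenic wild-type TIM10 control yeast grown in succinate dextrose medium; this counterscreen used the strain with wild-type TIM10; 0% = yeast with DMSO and 100% = medium wells lacking yeast.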 Particulars: S. cerevisiae tim10 strain growth, BacTiter-Glo luminescence, 24 h; at 10 µM; hits give high values.
In the case of `CN(C)c1ccnc2sc(C(=O)c3ccccc3)c(N)c12`, the inhibition is 25.4%.

`COc1ccc(S(=O)(=O)N2CCN(C(C)C(=O)Nc3ccc(C(C)C)cc3)CC2)cc1` (stereo not drawn): the inhibition is 38.8% (active).

As for `C[C@@H](NC(=O)OC(C)(C)C)c1nnc(S(=O)(=O)Cc2ccccc2)o1`, the inhibition was 43.6% (active).

With `CCN1/C(=C\c2ccc3ccccc3[n+]2CC)Sc2cc(C)ccc21`, the inhibition was 78.1% (active).

Consider `COc1ccc2c(c1)cc1n2CCN=C1NN`, for which the inhibition is 51.4% (active).

Regarding `CCn1c(/C=C/c2ccc([N+](=O)[O-])o2)nc2ccccc2c1=O`, the inhibition is 80.8% (active).

For `COC(C/C=C/C(=O)[C@@H](C)OCc1ccccc1)OC`, the inhibition is 39.4% (active).

In the case of `O=c1oc2ccccc2cc1-c1csc(Nc2ccc(O)cc2)n1`, the inhibition is 39.9% (active).

Take `CNC(=O)/C(C#N)=C/c1c(F)cccc1Cl`: the inhibition was 40.6% (active).

Consider `O=C1c2ccccc2C(=O)N1CC1c2ccccc2CCN1S(=O)(=O)c1ccccc1` (stereo not drawn), for which the inhibition was 22.5%.

Regarding `Cc1cc(C)n(CC(O)CN(c2ccccc2)S(=O)(=O)c2ccc3ccccc3c2)n1` (stereo not drawn), the inhibition was 2.2%.

As for `Oc1ccccc1C1=NN(c2ccccc2)C(c2ccccc2)C1` (stereo not drawn), the inhibition is 70.5% (active).

On to `O=C(Nc1ccc2oc(-c3ccccc3F)nc2c1)c1ccco1`, for which the inhibition is 62.4% (active).

In the case of `O=C(O)CCCC(=O)Nc1ccccc1-n1ccnc1`, the inhibition was -10.4%.

Consider `O=C1[C@@H](c2ccccc2)[C@@H](c2ccccc2)N1c1cccnc1`, for which the inhibition was 61.4% (active).

Consider `Cc1cc(C)cc(NC(=S)NCCc2c[nH]c3ccccc23)c1`, for which the inhibition is -10.2%.

As for `O=C(Oc1c(-c2ccco2)oc2ccccc2c1=O)c1cccnc1`, the inhibition was 48% (active).

In the case of `Fc1ccccc1/C=C1\CCCC2=C1Nc1ncnn1C2c1ccccc1F` (stereo not drawn), the inhibition is 26.4%.

With `CC1CCCC(C)N1C(=O)CN1CCN(c2nc(-c3ccc(F)cc3)cs2)CC1` (stereo not drawn), the inhibition was 39.2% (active).

On to `Cc1ccc(N2C(=O)C3C4C=CC(CC4)C3C2=O)cc1Cl` (stereo not drawn), for which the inhibition was 0.2%.

For the molecule `N/C(Cc1ccc([N+](=O)[O-])cc1)=N\OC(=O)C1CCCCC1`, the inhibition was 49.2% (active).

Consider `COc1ccc(CNC(=O)/C(C#N)=C/c2cccc(OC)c2OC)cc1`, for which the inhibition was 80.8% (active).

`COC(=O)c1c(NC(=O)CSc2nncs2)sc2c1CCCCC2`: the inhibition is 25.7%.

As for `Cc1ccc(/C=N/NC(=S)NC2CCCCC2)o1`, the inhibition is 11.8%.

As for `O=C(N/N=C\c1cccc(Br)c1)c1ccccc1-n1cccc1`, the inhibition is -4.2%.

For `c1ccc(-c2cn3c(n2)CCc2ccc4cccnc4c2-3)cc1`, the inhibition is 37% (active).

For the molecule `Cc1cccc(NC(=O)c2ccc([N+](=O)[O-])o2)c1`, the inhibition is 81.6% (active).

Consider `Cc1ccoc1C(=O)Nc1cccc(Oc2ccccc2)c1`, for which the inhibition was 61% (active).

As for `C=CCNC(=O)c1ccc2c3n(nc2c1)-c1ccc(C)cc1CO3`, the inhibition is 45.5% (active).

For `COCCNC(=O)/C(C#N)=C/c1cccc(OCc2ccccc2)c1`, the inhibition was 69.5% (active).

Take `COc1cccc(OCc2cc(C(=O)N3CCN(C(=O)c4ccco4)CC3)no2)c1`: the inhibition was 8.3%.

On to `O=C(Nc1ccccc1Cl)/C(Cl)=C(\Cl)S(=O)c1ccccc1` (stereo not drawn), for which the inhibition is 89.6% (active).

Take `COc1ccc(C(=O)Nc2ccccc2C(=O)N/N=C/c2ccc(O)c(OC)c2)cc1`: the inhibition was 93.3% (active).

For `O=C(NCc1ccc2c(c1)OCO2)c1c(O)nc2sccn2c1=O`, the inhibition is 27.8%.

With `Cc1ccc(-c2cn3cc(C)ccc3n2)cc1`, the inhibition is 67% (active).

For `N/C(=N\OC(=O)Cc1ccccc1[N+](=O)[O-])c1ccc(Br)cc1`, the inhibition was 53% (active).

For the molecule `O=[N+]([O-])c1ccc(C=Nc2ccc(Cl)cc2Cl)s1`, the inhibition is 44.1% (active).

Take `C[C@@H]1C(c2ccc(F)cc2)=NN(c2ccc(Br)cc2)[C@H]1C(=O)N1CCOC1=O`: the inhibition was 52.1% (active).

As for `Cc1cccc(C2=N/C(=C/c3cccs3)C(=O)O2)c1`, the inhibition was 22%.

As for `COc1cccc(NC(=O)CSc2nccn(-c3ccc4c(c3)OCCO4)c2=O)c1`, the inhibition was 8.7%.

Regarding `CCCCNC(=S)N/N=C1\CCCCc2ccccc21`, the inhibition was 34.3% (active).

For `Cc1cc(Nc2ccccc2)n(C(=O)c2ccc(N)cc2)n1`, the inhibition is 57.5% (active).

`O=C1c2ccccc2S(=O)(=O)N1CC(O)Cn1c2ccccc2c2ccccc21` (stereo not drawn): the inhibition was 46.1% (active).

With `CC(/C=N/NC(=O)c1cc(-c2ccc3ccccc3c2)n[nH]1)=C\c1ccco1`, the inhibition was 42.5% (active).

In the case of `CC1=C/C(=N\OS(=O)(=O)c2ccccc2)C=CC1=O`, the inhibition is -32.8%.

For `Cc1ccccc1NCC(=O)N/N=C\c1ccc([N+](=O)[O-])s1`, the inhibition was 37.2% (active).

Take `O=C(/C=C/Sc1ncn[nH]1)c1ccc(Cl)cc1`: the inhibition was 79% (active).

Take `COc1cc([N+](=O)[O-])ccc1NC(=O)COC(=O)CCOc1ccc(C)cc1`: the inhibition was 43.4% (active).

`N/C(=N\OC(=O)Nc1ccc(Cl)c(Cl)c1)c1ncc(C(F)(F)F)cc1Cl`: the inhibition is 72.8% (active).

`Cc1csc(NC(=S)Nc2cccc(Cl)c2)n1`: the inhibition was 9.5%.

Regarding `C=C(C)COc1ccc(-c2n[nH]c(C)c2-c2ccccc2)c(O)c1`, the inhibition is 40.1% (active).

Regarding `CCc1cccc(CC)c1NC(=S)NCc1ccc2[nH]c(C)cc2c1`, the inhibition is 52.9% (active).

As for `CC(=O)N1C(C)c2ccccc2C(C)(C)CC12CCCCC2` (stereo not drawn), the inhibition is -16%.

Take `CSC(=S)N/N=C/c1c[nH]c2ccccc12`: the inhibition was 20.1%.

In the case of `COc1ccc(C(=O)O/N=C(\N)Cc2ccc(Cl)cc2Cl)cc1OC`, the inhibition was 86.7% (active).

In the case of `CC(C)NC(=O)/C(C#N)=C\c1ccc(N(C)C)c(Br)c1`, the inhibition is 46.6% (active).

For `CC(=O)Cc1nsc(NC(=O)c2ccc(Cl)cc2Cl)n1`, the inhibition was 17.2%.

On to `COc1cccc(CNc2nc(C(F)(F)F)nc3ccccc23)c1`, for which the inhibition is 27.1%.

With `N/C(=N\OC(=O)CCc1ccccc1)c1ccc(Cl)cc1`, the inhibition was 57.2% (active).

For `C/C(=N/NC(=S)Nc1ccccc1)c1ccc2c(c1)OCO2`, the inhibition was 38.8% (active).

With `O=c1oc(-c2ccccc2NS(=O)(=O)c2ccc(Cl)cc2)nc2ccccc12`, the inhibition is 41.5% (active).

For `Cc1cccc(/C(N)=N/OC(=O)c2ccccc2Cl)c1`, the inhibition was 77.7% (active).

Regarding `COc1cc(NC(=O)c2cccs2)ccc1NC(=O)c1ccccc1Cl`, the inhibition was 5.7%.
